In all, about 64,000 compounds went through this assay and about 2,200 (3.4%) were called active. The list comes from a sample in which actives are over-represented; it also holds similar structures and randomly drawn compounds. A number with no mark means an inactive call.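 The calls were made as follows: active = calcium fluorescence response, raw or row-and-column corrected B-score, differing from the plate sample mean either way at a set confidence level, mostly lower; inactive = the rest.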

For the test, the target named is Muscarinic acetylcholine receptor M1 (Rattus norvegicus) (UniProt P08482). As to the kind of experiment: blocks the rat M1 muscarinic receptor response to acetylcholine (AID 628). The note with it: CHO-M1 cells, Fluo-4 calcium, ACh EC80 antagonist mode; at 10 µM; stronger effect = lower value.
Chain of Muscarinic acetylcholine receptor M1 (Rattus norvegicus) (P08482 whole entry, looked up): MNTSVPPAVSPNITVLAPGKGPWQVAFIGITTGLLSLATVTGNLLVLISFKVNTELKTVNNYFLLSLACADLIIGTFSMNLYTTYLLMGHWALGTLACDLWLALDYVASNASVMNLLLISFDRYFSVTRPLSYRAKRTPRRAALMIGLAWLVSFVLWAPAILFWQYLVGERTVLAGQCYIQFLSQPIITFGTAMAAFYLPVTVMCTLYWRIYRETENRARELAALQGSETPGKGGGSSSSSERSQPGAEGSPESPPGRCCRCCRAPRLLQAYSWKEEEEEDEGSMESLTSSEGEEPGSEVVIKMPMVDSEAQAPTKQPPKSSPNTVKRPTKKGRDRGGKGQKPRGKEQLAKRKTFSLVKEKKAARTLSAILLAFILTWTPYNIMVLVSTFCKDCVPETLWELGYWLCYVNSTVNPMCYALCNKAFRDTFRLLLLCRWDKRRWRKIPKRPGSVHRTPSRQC
Regarding `CC(=O)Nn1cc2c(=O)n(C)c(=O)n(C)c2c1`, the B-score is 0.526.

Take `COC(=O)c1cn(-c2ccccc2)nc1-c1cccnc1`: the B-score is -0.00204.

With `CCOc1ccccc1NC(=O)c1cc(S(=O)(=O)N2CCC3(CC2)OCCO3)ccc1F`, the B-score was -0.759.

In the case of `CN(C)CCCNc1c2c(c(C#N)c3nc4ccccc4n13)CCC2`, the B-score was -3.92 (active).

As to `CC(C)OCCCNC(=O)C1CC(=O)N(C2CCCCCCC2)C1` (stereo not given), the B-score was -0.0238.

Take `COc1ccc2oc(=O)c(C(=O)N3CCN(c4ccccc4F)CC3)cc2c1`: the B-score is 0.203.

On to `O=C(c1ccccc1)c1ccc(OC(=O)N2CCCC2)cc1`, for which the B-score was -0.578.

With `c1ccc2[nH]c(-c3nc4ccccc4[nH]3)nc2c1`, the B-score was 0.625.

Turning to `CCOC(=O)C1CCN(C(=O)C2CCN(S(=O)(=O)N3CCCC3)CC2)CC1`, the B-score was -0.822.

On to `O=C1c2ccncc2C(=O)N1C1CCCCC1`, for which the B-score was -0.0556.

For `Cc1ccccc1C(OCC(O)CN1CCCCC1CCO)c1ccccc1` (stereo not given), the B-score was -3.65 (active).

For `Fc1ccccc1C(c1nnnn1Cc1ccc2c(c1)OCO2)N1CCN(Cc2ccccc2)CC1` (stereo not given), the B-score is 0.889 (active).

As to `CC(=O)OC(C(=O)NC1CCCCC1)c1ccccc1` (stereo not given), the B-score was 0.565.

In the case of `O=C(CSc1nnc(-c2cccs2)n1Cc1ccco1)c1ccc2c(c1)OCO2`, the B-score was 0.219.

With `Cc1ccc2cc3cc(C(=O)N4CCCCCC4)oc3nc2c1`, the B-score was -0.434.

Consider `Cn1c(SCc2nc3ccccc3s2)nnc1-c1ccc2c(c1)OCO2`, for which the B-score was 0.0691.

For `CCOc1ccc(-c2nnc(-c3ccco3)o2)cc1`, the B-score is 0.158.

As for `CCN1CCCC1CNC(=O)c1cc2c(=O)n(C)c3ccccc3c2n1C` (stereo not given), the B-score is -1.39.

Turning to `CCCCCOC(=O)NCCOC(=O)Nc1ccc(C(=O)OCC)cc1`, the B-score was -2.48 (active).

Take `Cc1nc(SCC(=O)Nc2cc(C)on2)c2c3c(sc2n1)CCCC3`: the B-score is -0.235.

As to `O=C(CSc1nc2ccccc2o1)N1CCN(c2ccc(Cl)cc2)CC1`, the B-score was -0.0538.

For the compound `CCc1ccc(-c2nnn(Cc3nn[nH]n3)n2)cc1`, the B-score is 0.0832.

For the compound `CC(=O)N1CCN(c2cccc(C)c2C)CC1`, the B-score is 0.482.

On to `Cc1ncc(CC(=O)n2cc(C(=O)c3cc(Cl)ccc3O)cn2)s1`, for which the B-score is -0.173.

`Cc1nc2ncnn2c(C)c1CCC(=O)N1CCN(C(=O)c2ccco2)CC1`: the B-score was -0.557.

With `CCOC(=O)C1CCN(C(=O)c2oc3ccc(S(=O)(=O)N4CCCCCC4)cc3c2C)CC1`, the B-score was -0.942.

For `CCCCCCOC(=O)NCC(O)c1ccccc1` (stereo not given), the B-score is 0.126.

As to `CCCCCC(=O)Nc1ccc2oc(-c3ccncc3)nc2c1`, the B-score is 0.442.

Turning to `O=C(CN(c1ccc2c(c1)OCCO2)S(=O)(=O)c1ccccc1)Nc1ccc2c(c1)OCO2`, the B-score is 0.461.

As for `O=c1ccc2cc(S(=O)(=O)N3CCN(c4ccccc4)CC3)ccc2o1`, the B-score was 3.23 (active).

Consider `CC(=O)Nc1ccc(NC(=O)CN2CCCC(C)C2)c(Cl)c1` (stereo not given), for which the B-score is -1.15.

Regarding `Cn1c(=NC(=O)c2ccco2)sc2cccc(F)c21`, the B-score was 0.839.

As for `OC(COc1cccc2ccccc12)CN1CCN(c2ccccn2)CC1` (stereo not given), the B-score is -0.255.

Regarding `CCC1=C(C(=O)OC)C(c2cc(OC)ccc2OC)C(C#N)=C(N)O1` (stereo not given), the B-score was 0.513.

With `CC(C)(C)NC(=O)C(c1ccco1)N(Cc1ccc2c(c1)OCO2)C(=O)Cn1nnc2ccccc21` (stereo not given), the B-score is -0.446.

For the compound `Cc1cc(C)cc(NC(=O)C2CCN(c3nc(C)cc(C)n3)CC2)c1`, the B-score is 0.673.

As to `Oc1ccc(Cl)cc1/C=N/c1nc2ccccc2[nH]1`, the B-score is 0.265.

As to `COc1ccc(S(=O)(=O)Nc2ccc3c(c2)OCO3)cc1Cl`, the B-score is -4.67 (active).

Regarding `C=C(C)Cn1c(N2CCCC2)nc2c1c(=O)[nH]c(=O)n2C`, the B-score is -2.42 (active).

Regarding `CCOC(=O)C(CC)Sc1ncnc2c1nnn2-c1ccc(F)cc1` (stereo not given), the B-score was 0.284.

On to `COC(CCN(C)C)(c1ccccc1)c1ccccc1`, for which the B-score was -11.2 (active).

For `CCCOc1ccc(C2c3c(oc4cc(C)c(C)cc4c3=O)C(=O)N2CCCN2CCOCC2)cc1` (stereo not given), the B-score is -2.07.

For the compound `CCOc1ccc(C2C(C(=O)NC)=C(C)Nc3nc4ccccc4n32)cc1OC` (stereo not given), the B-score is -3.24 (active).

On to `CC(=O)C1=C(O)C(=O)N(c2ccc(S(N)(=O)=O)cc2)C1c1ccccc1F` (stereo not given), for which the B-score is -0.56.

Turning to `Cc1c(C(=O)N2CCOCC2)[nH]c2ccc(OCc3ccccc3)cc12`, the B-score is -2.27.

As to `COC(=O)c1ccc(C2C3=C(Nc4nnnn42)c2ccccc2OC3)cc1` (stereo not given), the B-score was -2.33 (active).

With `CCN1CCCC1CNc1ncnc2c1[nH]c1ccc(F)cc12` (stereo not given), the B-score is 0.215.

Consider `C/C(CC(O)(/C=N/O)c1ccccc1)=N\O` (stereo not given), for which the B-score is 0.581.

Take `C[C@H](NC(=O)OC(C)(C)C)c1nnc(SCC(=O)Nc2ccc(Br)cc2)o1`: the B-score was 0.0617.

Turning to `COc1ccc(C(C)=O)cc1COC(=O)Cn1cnc2ccccc2c1=O`, the B-score is 0.139.

Consider `O=C(Nc1cccc(F)c1)c1ccc(S(=O)(=O)N2CCCC2)cc1`, for which the B-score was -0.622.

In the case of `COc1ccccc1N1CCN(C(=O)c2ccc(S(=O)(=O)N3CCCCC3)cc2)CC1`, the B-score was -1.54.

Take `CCCc1[nH]nc2c1C(c1c(C)nn(-c3ccccc3)c1Cl)C(C#N)=C(N)O2` (stereo not given): the B-score is -0.557.

`CCOc1cc(C)c(Cl)cc1S(=O)(=O)n1nnc2ccccc21`: the B-score is 0.583.

Turning to `O=S(=O)(c1ccc2ccccc2c1)N1CCN(S(=O)(=O)N2CCOCC2)CC1`, the B-score was 1.15.

`Cc1ccc2c(c1)NCC(C(=O)NC1CCC(C)CC1)O2` (stereo not given): the B-score is 0.906.

In the case of `CCCc1[nH]nc2c1C(c1ccc(Br)s1)C(C#N)=C(N)O2` (stereo not given), the B-score is 0.255.

Regarding `O=C(Nc1ccncc1)c1c(F)cccc1F`, the B-score is -4.49 (active).

As for `Cc1ccc(OCC(O)CN2CCN(CC(O)COc3ccc(C)cc3Cl)CC2)c(Cl)c1` (stereo not given), the B-score was 0.987.

Turning to `CCOc1ccc(-c2nnn(CC(=O)N3CCN(c4ccc(OC)cc4)CC3)n2)cc1OCC`, the B-score was 0.00223.

On to `CC(C[N+](C)(C)C)OC(N)=O` (stereo not given), for which the B-score is -15 (active).

As for `O=C(c1cnn2ccccc12)N1CCc2ccccc21`, the B-score was -0.297.

Regarding `CCOC(=O)Cn1c(SC)nc2sc3c(c2c1=O)CC(C)(C)OC3`, the B-score was -0.00652.

On to `Cc1ccc(C(=O)NC2CC(C)(C)NC(C)(C)C2)c(C)c1`, for which the B-score is 0.35.

`COc1ccccc1N1CCN(C(=O)c2cn(-c3ccccc3)nc2-c2cccnc2)CC1`: the B-score was 1.85 (active).

For the compound `CC(=O)Oc1cc2c(C(=O)NCCN3CCOCC3)c(C)oc2c2ccccc12`, the B-score is -0.671.

Consider `O=C(CSc1nnnn1-c1ccc2c(c1)CCC2)Nc1ccc2c(c1)OCCO2`, for which the B-score is -1.02.

As for `Cc1ccc(S(=O)(=O)Nc2ccc3ncccc3c2)cc1`, the B-score was -3.27 (active).

Take `Cc1ccc(C)c(NC(=O)CSc2nnc(Cc3cccn3C)n2-c2ccc(F)cc2)c1`: the B-score was 0.873.

Turning to `CCN(CC)C(=O)CCC(=O)Nc1ccc(C(=O)OC)cc1`, the B-score was -0.0517.

As for `CSC1=NCCN1C(=O)c1ccc(S(=O)(=O)N2CCOCC2)cc1`, the B-score was -0.648.

Turning to `N#Cc1c(NC(=O)CCCN2C(=O)c3ccccc3C2=O)oc(-c2ccccc2)c1-c1ccccc1`, the B-score is 2.29 (active).

On to `Cn1c(=O)cc(OCCCC(=O)N2CCN(c3ccccn3)CC2)c2ccccc21`, for which the B-score is -0.727.

`COC(=O)C1=CN(C)C=C(C(=O)OC)C1c1ccc(Cl)cc1Cl`: the B-score was 1.15.

Consider `CCN1C(=O)/C(=C\N2CCN(c3ccccc3)CC2)SC1=S`, for which the B-score was 0.399.

As for `CCN1CCN(C(=O)CN(C)S(=O)(=O)c2ccc(OC)cc2)CC1`, the B-score was 0.444.

As to `O=C1NC(Nc2nc3ccccc3s2)(C(F)(F)F)C(=O)N1C1CCCCC1` (stereo not given), the B-score is -3.66 (active).

Turning to `C=CCn1c(=N)n(CC(O)COc2ccc(OC)cc2)c2ccccc21` (stereo not given), the B-score was 0.0139.

Take `CCCCOCCCNC(=O)c1ccccc1OCC`: the B-score is 0.466.

Take `CCOC(=O)C1=C(CC)Nc2ccccc2N=C1NC(=O)c1cccc(S(=O)(=O)N2CCCC2)c1`: the B-score is -3.22 (active).

Regarding `CCc1nnc(NC(=O)CCC(=O)O)s1`, the B-score is 0.852.

`CCC(C)(C)n1nnnc1C(c1cccs1)N1CCN(Cc2ccccc2)CC1` (stereo not given): the B-score is 0.103.

In the case of `COCCN(C(=O)CCC(=O)Nc1ccccn1)C(C(=O)NCCC(C)C)c1ccc(OC)cc1` (stereo not given), the B-score is -2.46 (active).

Regarding `O=C(NCCc1ccc(Cl)cc1)C1CC(=O)N(C2CCCCC2)C1` (stereo not given), the B-score is -0.27.

Regarding `CCOC(=O)CSc1nc2sc3c(c2c(=O)[nH]1)CC(C)(C)OC3`, the B-score was 1.04.

On to `COc1ccc(OCC(=O)N2CCOCC2)cc1`, for which the B-score is -0.0545.

For `O=C(CS(=O)(=O)c1cn(Cc2ccc(Cl)cc2)c2ccccc12)N1CCOCC1`, the B-score is 0.274.

For the compound `CC(=O)CSc1nnc(CSc2ncccn2)n1C1CCCCC1`, the B-score was 0.586.

`Cc1ccccc1Cn1c(=O)[nH]c2ccccc21`: the B-score was -1.7.

In the case of `Cc1ccc(C)c(N(CC(=O)NCc2ccco2)C(=O)CCC(=O)Nc2ccccn2)c1`, the B-score was 0.211.

On to `COc1ccc(N2CCN(Cc3cc(=O)oc4ccc5ccccc5c34)CC2)cc1`, for which the B-score is 0.836.

In the case of `O=C(CCCn1c(=O)[nH]c2cc(Cl)ccc2c1=O)NCCN1CCN(c2ccccc2)CC1`, the B-score is 12.4 (active).

For `CC(C)(C)c1cc(CN2CCN(CCC#N)CC2)cc(C(C)(C)C)c1O`, the B-score is -3.57 (active).

With `CCOC(=O)c1c(C)[nH]c(C(=O)NCc2ccccc2OC)c1C`, the B-score is -0.312.

For `O=C1CCCN1CCCNc1ncnc2c1[nH]c1ccccc12`, the B-score was -0.26.

These data come from PubChem BioAssay AID628 (Vanderbilt High Throughput Screening Facility, 2007).
